Measured values reported in PubChem BioAssay AID571 (The Scripps Research Institute Molecular Screening Center, 2007).
About 640 (0.98%) of roughly 65,000 compounds were called active. Shown is part of a subset that was picked to be rich in actives. Unmarked numbers belong to inactive results.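 How the source made its calls: active means inhibition above a set limit, the mean inhibition across every tested compound plus 3 SD (cut at about 29% in these data); inactive means the rest.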

These compounds were tested against 5-hydroxytryptamine receptor 1E (Homo sapiens) (UniProt P28566) (assay: blockade of human serotonin 5HT1E receptor – cell-based, HTS, primary screen (AID 571;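 further: signal is the 460 over 535 nm emission ratio of beta-lactamase substrate; 0% = agonist plus DMSO wells and 100% = wells without agonist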)). Conditions: CHO 5-HT1E Ga15 NFAT-bla reporter, FRET, antagonist; at 6 µM; stronger effect = higher value.
Sequence of 5-hydroxytryptamine receptor 1E (Homo sapiens) (P28566 whole entry, looked up): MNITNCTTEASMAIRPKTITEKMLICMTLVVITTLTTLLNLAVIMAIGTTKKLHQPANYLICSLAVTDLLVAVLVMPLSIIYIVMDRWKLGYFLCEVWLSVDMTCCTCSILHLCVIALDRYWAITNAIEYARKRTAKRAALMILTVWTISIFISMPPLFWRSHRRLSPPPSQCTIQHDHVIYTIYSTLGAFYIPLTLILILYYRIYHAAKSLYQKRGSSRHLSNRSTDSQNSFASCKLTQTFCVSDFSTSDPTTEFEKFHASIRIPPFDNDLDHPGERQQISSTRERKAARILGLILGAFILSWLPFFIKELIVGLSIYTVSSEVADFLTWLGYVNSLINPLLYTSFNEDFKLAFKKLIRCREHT

Row | SMILES | inhibition
1 | O=C(CSc1nnc(-c2ccncc2)n1C1CCCCC1)Nc1ccccc1 | -9.37%
2 | c1ccc(-c2cn3cccnc3n2)cc1 | -0.19%
3 | Cc1cn(C2C=CC(CO)O2)c(=O)[nH]c1=O (configuration not stated) | -4.28%
4 | c1cnn(-c2cc(N3CCOCC3)ncn2)c1 | -8.12%
5 | COc1cc(OC)c(C(=O)Nc2ccc(N(C)C)cc2)cc1OC | -7.5%
6 | O=S(N1CCCCCC1)C12CC3CC(CC(C3)C1)C2 (configuration not stated) | -12.6%
7 | Cc1ccc(-n2ncc3c2ncn2nc(-c4ccco4)nc32)c(C)c1 | 40% (active)
8 | O=C(Cn1nnc2ccccc2c1=O)Nc1cc(C(F)(F)F)ccc1N1CCOCC1 | 5.96%
9 | O=C(c1ccco1)N1CCN(CC(=O)N(C2CCCCC2)C2CCS(=O)(=O)C2)CC1 (configuration not stated) | 16.6%
10 | CCOC(=O)N1CCC(NC(=O)Cc2cn(C)c3ccccc23)CC1 | -14.8%
11 | COc1ccc(Nc2oc(-c3ccccc3Cl)nc2C#N)cc1 | 75% (active)
12 | CC(C)OCCCNc1ncnc2c1[nH]c1ccc(F)cc12 | 35% (active)
13 | COC(=O)c1ccc(NC(=O)CN(c2ccc(C)cc2)S(=O)(=O)c2c(C)n[nH]c2C)cc1 | 3.08%
14 | CCSc1ncnc2c(C#N)c3n(c12)CCCCC3 | 47.6% (active)
15 | Cc1noc(C)c1S(=O)(=O)N1CCCC(C(=O)Nc2nccs2)C1 (configuration not stated) | 6.69%
16 | CCOc1ccc(N2C(=O)CC(N(O)c3ccccc3)C2=O)cc1 (configuration not stated) | -13.5%
17 | COC(=O)Nc1nc2ccc(Sc3ccccc3)cc2[nH]1 | 65.7% (active)
18 | COC(=O)c1ccc(NCC(=O)c2ccccc2)cc1 | -2.89%
19 | COc1ccc(-c2ccc(Nc3ccc(S(=O)(=O)N4CCCC4)cc3)nn2)cc1OC | 20.8%
20 | C[C@H](NC(=O)OC(C)(C)C)c1nnc(SCC(N)=O)o1 | -6.77%
21 | CCOc1cc(C(=O)N2CCc3cc(OC)c(OC)cc3C2)ccc1OC(F)F | 90.1% (active)
22 | CCn1c(Cc2ccccc2)nnc1SCC(=O)Nc1ccccc1 | -6.68%
23 | CC[C@]1(O)CC2CN(CCc3c([nH]c4ccccc34)[C@@](C(=O)OC)(c3cc4c(cc3OC)N(C=O)[C@H]3[C@@](O)(C(=O)OC)[C@H](OC(C)=O)[C@]5(CC)C=CCN6CC[C@]43[C@@H]65)C2)C1 (some centres not stated) | 71.9% (active)
24 | O=C(CSc1nnc(-c2c[nH]c3ccccc23)n1-c1ccc(F)cc1)NCc1ccco1 | 6.88%
25 | CC(=O)NCCc1ccc(S(=O)(=O)N(C)C2CCS(=O)(=O)C2)cc1 (configuration not stated) | -8.57%

Row | SMILES | inhibition
26 | CC(C)(C)c1cc(C(=O)NCc2cccnc2)ccn1 | -1.08%
27 | Cc1nc2cc(-c3ccc(F)cc3)nn2c(N2CCOCC2)c1C | -1.31%
28 | Cn1nc(-c2ccc(N3CCOCC3)c(NC(=O)c3ccccc3)c2)c2ccccc2c1=O | 29.7% (active)
29 | CCC(=O)N(Cc1cc2cc(OC)ccc2[nH]c1=O)c1ccccc1C | 15.6%
30 | CC(=O)C1C(c2ccc(Cl)cc2)NC(=O)NC1(O)C(F)(F)F (configuration not stated) | 6.15%
31 | CCN1CCCC1CNc1ncnc2c1[nH]c1ccc(F)cc12 (configuration not stated) | -8.46%
32 | CC1(C)Cc2c(C#N)c(SCc3nc4ccccc4[nH]3)nc(N3CCOCC3)c2CO1 | 28.9% (active)
33 | O=C(c1cnn2ccccc12)N1CCc2ccccc21 | -4.32%
34 | CC(C)c1nc(N2CCOCC2)c(C#N)c2c1COC(C)(C)C2 | 10.4%
35 | CN1CCN(Cc2nc3c(c(=O)n(C)c(=O)n3C)n2Cc2cccc3ccccc23)CC1 | 1.52%
36 | Cc1noc(C)c1S(=O)(=O)NCCc1ccc(S(N)(=O)=O)cc1 | -6.61%
37 | CCOc1ccc(C(=O)Nc2ccncc2)cc1 | 5.74%
38 | COc1ccccc1N1CCN(C(=O)CN(Cc2ccc(Cl)cc2)S(C)(=O)=O)CC1 | -2.25%
39 | OCc1n[nH]c(CO)n1 | 6.12%
40 | CN1CCCC(OC(=O)COc2ccc(Br)cc2)C1 (configuration not stated) | -15.4%
41 | Cc1ccc(C(c2nnnn2C(C)(C)C)N2CCc3ccccc3C2)cc1 (configuration not stated) | -3.9%
42 | Cc1cc(C)cc(OCc2nnc(SCC(=O)OC3CCCCC3)o2)c1 | 1.45%
43 | CCc1nc(Nc2ccc3nccnc3c2)c2oc3ccccc3c2n1 | 51.6% (active)
44 | Cc1cc(Nc2cccc(F)c2)n2ncnc2n1 | -1.52%
45 | COC(=O)c1ccccc1NC(=O)Cn1nc(C(F)(F)F)c2c1CCC2 | -3.25%
46 | Cc1ccc(-c2noc(CSc3nnnn3-c3ccccc3)n2)cc1 | 4.04%
47 | Nc1ccc(-c2nnc(-c3ccc(-c4ccccc4)cc3)o2)cc1 | -0.45%
48 | CN(C)CCCNC(=O)c1ccc2[nH]c3ccccc3c2c1 | -3.46%
49 | Cc1cc(C)n2nc(C(=O)Oc3ccc4c(c3)OCO4)nc2n1 | -5.31%
50 | O=C(CNS(=O)(=O)c1cccc(C(F)(F)F)c1)Nc1ccccc1F | -3.72%

Row | SMILES | inhibition
51 | O=C(NCc1ccco1)c1cccn2c(=O)c3cc(Br)ccc3nc12 | 11.4%
52 | COc1ccc(CCNC(=O)c2ccc3c(c2)NC(=O)C(N2CCOCC2)S3)cc1OC (configuration not stated) | -4.16%
53 | CC1(C)Oc2ccc3ccc(=O)oc3c2/C(=C/NCCO)C1=O | -8.4%
54 | CC[C@]1(O)C[C@@H]2CN(CCc3c([nH]c4ccccc34)[C@@](C(=O)OC)(c3cc4c(cc3OC)N(C)[C@H]3[C@@](O)(C(=O)OC)[C@H](OC(C)=O)[C@]5(CC)C=CCN6CC[C@]43[C@@H]65)C2)C1 | 73.5% (active)
55 | CCCCOc1ccc(C(C)(O)CCN2CCOCC2)cc1 (configuration not stated) | 2.45%
56 | CCn1c(=O)cc(OCC(=O)NCCCN2CCN(c3cccc(Cl)c3)CC2)c2ccccc21 | -1.38%
57 | O=S(=O)(c1ccccc1)N(CC(O)CN1CCCCC1)c1ccccc1 (configuration not stated) | -17.2%
58 | O=C(CSc1nnc(-c2cccnc2)n1Cc1ccco1)c1ccc(Cl)cc1 | 11%
59 | COc1ccc(CCn2c(NCCCN3CCOCC3)nc3c2c(=O)[nH]c(=O)n3C)cc1 | -6.49%
60 | COc1ccc(C)cc1S(=O)(=O)NC1CCCCC1 | -3.9%
61 | Cc1ccc(Nc2cc(=O)n(C3CCCCC3)c(=O)[nH]2)cc1C | -5.13%
62 | CCOC(=O)c1cc(-c2nnc(-c3cc(OC)c(OC)c(OC)c3)o2)c(C)nc1C | -9.6%
63 | Nc1ccc(SCCN2C(=O)c3ccccc3C2=O)cc1 | -1.04%
64 | N#Cc1nc(-c2ccc(OCc3ccccc3)cc2)oc1NCCCN1CCOCC1 | 0.01%
65 | COc1cccc(NC(=O)Cn2cnc3sc(C)c(S(=O)(=O)N4CCN(C)CC4)c3c2=O)c1 | -6.2%
66 | Cc1cc(NC(=O)c2cc(-c3cccs3)on2)nn1Cc1ccc(Cl)cc1 | -7.29%
67 | O=C(Nc1ccccc1N1CCCCC1)c1cccc(F)c1 | -0.39%
68 | Cc1cccc(CSc2nnc(Cn3c(=O)sc4ccccc43)n2C)c1 | -7.45%
69 | CCCCCC(=O)Nc1ccc2oc(-c3ccncc3)nc2c1 | 4%
70 | Cn1c(C(=O)NCCCN2CCN(c3cccc(Cl)c3)CC2)cc2c(=O)n(C)c3ccccc3c21 | 28.9% (active)
71 | CCCOc1ccccc1C1CC(=O)Nc2cc3c(cc21)OCO3 (configuration not stated) | 52.8% (active)
72 | Cc1cc(C(=O)OCC(=O)c2c(N)n(C)c(=O)n(C)c2=O)c(C)o1 | -2.61%
73 | CC(C)(C)C(=O)CCN1C(=O)C2(OCCO2)c2ccccc21 | -0.27%
74 | CCSc1nc(C)nc2c1oc1ccccc12 | 10.3%
75 | CCC1(C)Cc2c(sc3nc4n(c(=O)c23)CCCS4)CO1 (configuration not stated) | 7.47%

Row | SMILES | inhibition
76 | c1ccc(-c2oc3ncnc(N4CCOCC4)c3c2-c2ccccc2)cc1 | -16.4%
77 | CCOc1ccc(Nc2oc(Cc3ccccc3)nc2C#N)cc1 | -1.52%
78 | CCOC(=O)C1CCCN(C(=O)c2cncc(Br)c2)C1 (configuration not stated) | 3.85%
79 | C[N+](C)(C)CCOP(=O)([O-])OC[C@H](O)CO | -4.74%
80 | CCN(CC)C(=O)N1CCN(C(=O)c2ccc(C)cn2)CC1 | -13.6%
81 | Cc1ccc(-n2nc(-c3ccco3)cc2C(=O)NCc2cccnc2)cc1 | 30.4% (active)
82 | CN=C1SC(C(=O)O)CC(=O)N1C (configuration not stated) | 1.76%
83 | O=C(CC1CCCCC1)Nc1c2c(nn1-c1ccc(F)cc1)CS(=O)(=O)C2 | 3.57%
84 | CCc1nnc(NC(=O)c2nc3nccc(C)n3n2)s1 | -0.48%
85 | CC(NC(=O)c1ccco1)C(=O)Nc1nc(-c2ccccn2)cs1 (configuration not stated) | -4.44%
86 | Cc1ccc(-c2c3c(=O)n(C)c(=O)n(C)c3cn2-c2ccccc2O)cc1 | 4.09%
87 | Cc1c(C(=O)NCCN2CCOCC2)sc2nc(-c3ccc(F)cc3)cn12 | -2.05%
88 | Oc1c(C(c2cccs2)N2CCN(c3ccc(F)cc3)CC2)sc2ncnn12 (configuration not stated) | -14%
89 | CCC(C)NC(=O)N[C@@H](CCSC)C(=O)O (some centres not stated) | -2.48%
90 | Cc1ccc(NC(=O)N2CCC(C(=O)NCc3ccc(F)cc3)CC2)cc1 | -1.42%
91 | CCN(Cc1nc2ccccc2c(=O)[nH]1)Cc1cc(=O)oc2cc(C)c(C)cc12 | -2.39%
92 | O=c1c2ccccc2nc(CSc2nnnn2-c2ccccc2)n1-c1ccccc1 | -9.14%
93 | CCN(CC(=O)NCc1cccs1)c1nnnn1-c1ccccc1 | 28.8% (active)
94 | Cc1nnc(SCc2cc(=O)[nH]c(N3CCN(Cc4ccccc4)CC3)n2)s1 | -7.09%
95 | COC(=O)c1ccc(NC(=O)CSc2nnc(-c3ccncc3)n2C)cc1 | -4.91%
96 | CCCCC(=O)Nc1ccc2c(c1)C(=O)NC2=O | 44% (active)
97 | COc1ccc(CSc2nc(N3CCOCC3)c3c(c2C#N)CC(C)(C)OC3)cc1 | -10.9%
